In the library only some 19% were active in any assay of this set; here they are far more common.
IL1B secr inh – qHTS for Inhibitors of Inflammasome Signaling: IL-1-beta AlphaLISA Primary Screen | THP-1 LPS/ATP IL-1B secretion, AlphaLISA, 16 h; stronger effect = lower value | 4.7% of 360,000 active | AID 743279, 2014 | activity change, % at 57.5 µM; in the data active = activity change below about -50%; inconclusive = mostly about -30% to -49%
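THP-1 cells pretreated 1 hr with compounds (up to 57.5 uM final), then stimulated with LPS (250 ng/mL final) plus ATP (1.25 mM final); secreted IL-1B measured by AlphaLISA after 16 hr, decreased signal indicating inhibition.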
DT40 TDP1 CPT – qHTS for Inhibitors of human tyrosyl-DNA phosphodiesterase 1 (TDP1): qHTS in cells in presence of CPT | Potency, µM (doses to about 46.2 µM), for inactives: top-dose activity change, negative = growth inhibition, actives largely listed as inhibitors | 12% of 420,000 active | chicken DT40 Tdp1-/-;hTDP1 cells + 20 nM CPT, ATP luminescence, 48 h; note: potency is the fitted concentration of half-maximal effect; nearly all actives have a fitted effect of over 55% in size
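Chicken DT40 Tdp1-/- cells stably complemented with human TDP1 were seeded at 400 cells/well in medium containing 20 nM camptothecin, exposed to pin-transferred compounds, and grown at 37 °C for at least 48 hr. Viability was read as ATP luminescence.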
HT1080 IDH1KD tx – qHTS for induction of synthetic lethality in tumor cells producing 2HG: qHTS for the HT-1080-IDH1KD cell line | HT-1080 IDH1 knockdown viability, ATP luminescence, 48 h | Potency, µM (titrated, usually from 46.1 µM), for the others: top-dose activity, negative = toxicity, hits mostly cytotoxic | 2% of 360,000 active;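 note: potency is the fitted concentration of half-maximal effect; 0% = DMSO wells and -100% = cell-free medium wells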
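% activity derives from luminescence (CellTiter-Glo), normalised to DMSO and no-cell wells. HT-1080-IDH1KD cells, 750/well, had 48 h compound exposure at 37 °C.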
HT1080NT lethal – qHTS for induction of synthetic lethality in tumor cells producing 2HG: qHTS for the HT-1080-NT fibrosarcoma cell line. HT-1080-NT fibrosarcoma viability, CellTiter-Glo ATP luminescence, 48 h. Potency, µM (doses to about 46.1 µM), for inactives: top-dose activity, negative = less viability, actives largely listed as cytotoxic. 1.6% of 360,000 active. AID 686970, 2013;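 note: NT is the 2HG producing partner of a matched IDH1 knockdown line; potency is the fitted concentration of half-maximal effect; 0% = DMSO-treated cells and -100% = media-only wells without cells; nearly all actives have a fitted effect of over 55% in size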
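Viability of the 2HG-overproducing fibrosarcoma line after 48 hours of compound exposure at 37 degrees C was determined by luminescence with CellTiter-Glo, and concentration-effect curves were then fitted and categorized.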
DT40 TDP1 no CPT – qHTS for Inhibitors of human tyrosyl-DNA phosphodiesterase 1 (TDP1): qHTS in cells in absence of CPT. DT40 Tdp1-/- hTDP1 cells, no CPT, ATP luminescence, 48 h. Potency, µM (titrated, usually from 46.2 µM), for inactives: at the highest dose activity change, negative = growth inhibition, hits mostly inhibitors. 15% of 420,000 active; note: potency is the fitted concentration of half-maximal effect; nearly all actives have a fitted effect of over 55% in size
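No-CPT arm: Tdp1-/-;hTDP1 DT40 cells (400/well) plus compounds, incubated ≥48 hr at 37 °C. Readout CellTiter-Glo luminescence.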
* = called active by the depositor; ? = inconclusive; nt = no result shown; ! = repeats disagree; [ ] = dose if it differs, or a comment. Unless noted, calls come from the whole dose curve; as a rule, active = well fitted curve in the direction sought with a large enough effect; inconclusive = small, poorly fitted or top-dose-only effect, or another doubt; inactive = no such curve, though single readings can be large; an effect the other way counts as inactive or inconclusive. Unless noted, % is set by controls: 0 for no effect and ±100 for the full control effect.

SMILES | IL1B secr inh | DT40 TDP1 CPT | HT1080 IDH1KD tx | HT1080NT lethal | DT40 TDP1 no CPT
Cc1cccc(N=Nc2c(C)c(C#N)c(O)[nH]c2=O)c1 | 47.6 | 32.9% | -15.8% | 8.1% | 9.3%
COc1ccc(CCn2c3c(c(=O)[nH]c2=S)CN(c2ccccc2)CN3)cc1OC | nt | ? | 0.1% | 6.9% | ?
O=C(CN(C(=O)CNC(=O)c1ccco1)c1ccc(F)cc1)NC1CCCCC1 | -12.2 | 6.5% | 18.1% | 17.6% | -12.6%
C=C1CCN([C@@H](CC(C)C)C(=O)NCc2ccco2)S(=O)(=O)c2ccccc21 | 22.6 | ? | -4.0% | -1.0% | ?
Cc1cccc(CNc2ncncc2-c2ccccc2Cl)c1 | nt | -10.7% | nt | nt | ?
COc1ccc(OC)c2sc(NNC(=O)C3COc4ccccc4O3)nc12 (centres undefined) | -7.5 | 14.6µM* | -18.9% | -2.5% | ?
Cc1ccccc1NC(=O)c1sc2nc[nH]c(=O)c2c1C | 46.0 | ? | 22.9% | 3.7% | -19.2%
O=C(c1ccc(CS(=O)c2ccccc2Cl)o1)N1CCN(c2ccccn2)CC1 (centres undefined) | -0.7 | 3.66µM* | 7.31µM* | ? | 2.06µM*
CN(C)CCCNC(=O)/C(=C\C=C\c1ccccc1)NC(=O)c1ccc([N+](=O)[O-])cc1 | -56.8* | 2.1% | ? | -7.0% | ?
Oc1ccc(Br)cc1/C=N/NC(=S)NCCc1ccccc1 | -74.6* | ? | ? | ? | 16.4µM*
Cc1nc(N)nc(N)c1CCCc1ccc(Cl)c(Cl)c1 | -103.5* | 10.3µM* | 1.16µM* | 8.2µM* | 2.59µM*
O=C(CN1C(=O)NC2(CCCC2)C1=O)NC(c1ccccc1)c1ccccc1 | -81.7* | ? | -9.8% | -2.8% | 16.4µM*
Cc1ccc(/C=N/NC(=O)c2ccc(NC(=O)c3ccccc3Cl)cc2)o1 | -70.7* | 7.2% | -0.7% | -0.3% | -14.9%
CCN(CC)CCOC(=O)c1ccc(NC(=O)c2nn(C)c3c2COc2ccccc2-3)cc1 | nt | 4.11µM* | nt | nt | 3.26µM*
CCOC(=O)c1cc(-c2ccc(C)cc2)n(CCC(=O)NC(C)CC)c1C (centres undefined) | -4.7 | ? | -6.0% | -4.8% | ?
COc1ccc(NC(=O)c2ccco2)cc1NC(=O)c1ccccc1 | 1.0 | -23.2% | 0.6% | 0.0% | ?
CCCNC(=O)CN1C(=O)COc2ccc(S(=O)(=O)N3CC(C)CC(C)C3)cc21 (centres undefined) | -2.9 | 9.9% | -2.3% | -0.3% | -22.9%
O=C(Cc1cccs1)Nc1nc2ccccc2s1 | -4.3 | ? | -15.2% | -5.1% | 14.6µM*
O=C1c2oc3ccc(Cl)cc3c(=O)c2C(c2cccc(Br)c2)N1CCO (centres undefined) | -28.9 | 25.9µM* | -8.5% | -2.9% | ?
COc1ccc(C(=O)Nc2ccc(S(=O)(=O)N3CCCC3)cc2)cc1 | -3.6 | -14.0% | 0.4% | 0.1% | -29.4%
CCCC(=O)Nc1cc(C)c(NC(=O)c2ccco2)cn1 | -8.3 | 7.3% | 8.9% | 19.1% | -6.0%
CCCNC(=O)c1ccc(N2CCC3(CC2)CC(c2ccccc2)=NO3)c(NC(=O)c2ccccc2)c1 | -14.8 | 5.8µM* | -2.0% | -0.7% | 14.6µM*
CCc1ccc(Nc2ncccc2C#N)cc1 | -59.3* | -9.8% | -3.0% | -8.0% | -6.6%

Compound activity from PubChem BioAssay.
